Reference: PubChem BioAssay (EPA / NIEHS)
Values joined by “and” are separate entries in the source; they are usually repeats but may differ in a detail not shown here. Equal entries are not always repeated. Records with an inconclusive call do not appear. Active and inactive are the calls of the source. How the source made its calls: active means hit-call score of the fitted dose curve at least 0.9, where 1 is the maximum; inconclusive means response in the unintended direction; inactive means score below 0.9.

Assay: ACEA_ER_AUC_viability: ACEA Biosciences xCELLigence Real-Time Cell Analysis on Estrogen Receptor Agonism for Viability (AID 2283782);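 further: hit means loss of impedance signal meaning reduced cell growth or viability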
Outline: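 Continuous-exposure impedance cell analysis uses T-47D cells in charcoal-stripped serum, eight 1:4 dilutions topping at 100 uM final, biological duplicate. Area under the growth curve at 80 h is fitted against DMSO baseline.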

| Compound | AC50 | outcome |
| --- | --- | --- |
| O=S(=O)(c1ccc(Cl)cc1)c1cc(Cl)c(Cl)cc1Cl | 69.2 µM (active) | – |
| O=C1C=CC(=O)c2ccccc21 | 22.5 µM (active) | – |
| N#Cc1ccc(Cl)cc1 | 50 µM (active) | – |
| CCCCOC(=O)COC(=O)c1ccccc1C(=O)OCCCC | – | inactive |
| c1cc[c]([Sb]([c]2ccccc2)[c]2ccccc2)cc1 | 50 µM (active) | – |
| CC(C)=CC1C(C(=O)OCc2cccc(Oc3ccccc3)c2)C1(C)C (stereo not drawn) | – | inactive |
| CCC[CH2][Sn]([CH2]CCC)([CH2]CCC)[CH2]CCC | 22 µM (active) | – |
| ClCc1ccccc1CCl | 29.6 µM (active) | – |
| CCOP(=S)(OCC)OP(=S)(OCC)OCC | – | inactive |
| ClCCN1CCOCC1 | 31.6 µM (active) | – |
| O=C(N[C@H]1CN2CCC1CC2)c1ccc2c(c1)OCCO2 | – | inactive |
| C=CCN=C=S | – | inactive |
| BrCCCCBr | – | inactive |
| c1ccc2sc(SNC3CCCCC3)nc2c1 | 85.5 µM (active) | – |
| CCOP(=O)(OCC)OC(=CCl)c1ccc(Cl)cc1Cl | 77.8 µM (active) | – |
| C[N+](C)(C)Cc1ccccc1 | – | inactive |
| Brc1c(Br)c(Br)c(Oc2c(Br)c(Br)c(Br)c(Br)c2Br)c(Br)c1Br | – | inactive |
| Cc1cc(Cl)ccc1N | 80.8 µM (active) and 14.3 µM (active) | – |
| Cc1c([N+](=O)[O-])c(C)c([N+](=O)[O-])c(C(C)(C)C)c1[N+](=O)[O-] | – | inactive |
| c1ccc2c(c1)Oc1ccccc1O2 | – | inactive |
| CCC(C)(C#N)N=NC(C)(C#N)CC (stereo not drawn) | – | inactive |
| CCN(N=O)C(N)=O | – | inactive |
| Cc1cc(Cl)ccc1O | – | inactive |
